Measurements from PubChem BioAssay.

The compounds below were run on Sonic hedgehog protein (Shh) (assay: small-molecule binders of Shh protein, primary screen, biochemical, small-molecule microarray, 635/667 nm fluorescence (AID 1151;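 note: Shh protein binding to compounds spotted on small-molecule microarray slides; score combines spot fluorescence intensity with signal-to-noise across triplicate slides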)). Settings: small-molecule microarray binding, 635 nm fluorescence; higher = more signal.

SMILES | composite z-score
COc1cccc(C)c1NC(=O)O[C@H]1[C@H](OC(=O)Nc2ccccc2-c2ccccc2)[C@H](OC(=O)Nc2ccccc2-c2ccccc2)[C@@H](OC)O[C@@H]1CO | 1.39
CCCCC(CC)C(O)C1C=CC2C(=O)N(c3ccccc3)C(=O)C2N1Nc1ccccc1F (configuration not stated) | -0.045
C=CC[C@]1(C(=O)N2CCOCC2)COC(c2ccc(OCCCO)cc2)=N1 | 0.935
CCOC(=O)C[C@H]1[C@H](OC(=O)Cc2ccc3c(c2)OCO3)[C@@H](NC(=O)C2CCCCC2)c2cc(OCCCO)ccc2N1C(=O)c1ccccc1 | 0.0725
O=C1O[C@@H](c2ccccc2)[C@@H](c2ccccc2)N2[C@@H](c3ccc(O)cc3)[C@]3(C(=O)Nc4ccc(C#CCCO)cc43)[C@@H](C(=O)N3CCN(c4ncccn4)CC3)[C@H]12 | 2.21
O[C@@H](Cc1ccccc1)[C@@H](/C=C/C1CC1)N(CC#Cc1ccccc1)Cc1ccccc1Br | -1.5
CCCC1(C(=O)OC)C=C2C(=C(C)C(=O)C2C)CN1 (configuration not stated) | -0.552
O=C1C2C=CC(C(O)c3ccco3)N(Nc3ccccc3F)C2C(=O)N1c1ccccc1 (configuration not stated) | 0.155
COc1ccc([Si](C)(C)[C@@H]2[C@@H](CCO)O[C@]3(C(=O)N(Cc4ccccc4)c4ccc(N5C(=O)c6cccc7cccc5c67)cc43)[C@H]2C)cc1 | -0.204
CC(C)=C1C(=O)C(c2ccccc2)=C2CN3C(=O)N(CCc4ccccc4)C(=O)[C@]3(Cc3ccc(C(F)(F)F)cc3)[C@H]21 | -1.18
CCCCCN1CC=CC23O[C@@H]4/C=C\CCC(C)OC(=O)C4[C@H]2C(=O)N(C(CO)C(C)C)[C@@H]3C1=O (some centres not stated) | 0.866
COC(=O)[C@@]1(Cc2ccc(OC)cc2)[C@H]2c3cc(C(=O)N4CCCC4)n(CCO)c3C[C@H]2CN1C(=O)c1ccccc1 | -0.645
